What all share (assay): BK channel mutant inhibitors and activators – cell-based, U2OS BacMam, thallium flux, beta subunits, selectivity assay, profiling panel (AID 1259406);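 note: initial slope of Thallos dye fluorescence rise after thallium is added; log ratio against the mean of 0.3% DMSO vehicle wells on the same plate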
In one assay the test system is F380Y. The following applies: U2OS BacMam BK variants, at 30 µM.
Another assay has as its system F380Y/beta1. The following applies: U2OS BacMam BK variants, at 30 µM.
Another assay has as its system F380Y/beta2Delta. The conditions noted are these: U2OS BacMam BK variants, at 30 µM.
The test system of another assay is F380Y/beta4. The following applies: U2OS BacMam BK variants, at 30 µM.
In assay [1] the target is Calcium-activated potassium channel subunit alpha-1 (Homo sapiens) + Leucine-rich repeat-containing protein 26 (Homo sapiens) (UniProt Q12791+Q2I0M4). The conditions noted are these: U2OS BacMam BK variants, F380Y/Slo1WT/gamma1, at 30 µM.
Chain of Calcium-activated potassium channel subunit alpha-1 (Homo sapiens) + Leucine-rich repeat-containing protein 26 (Homo sapiens) (Q2I0M4 whole entry, looked up, one chain of several): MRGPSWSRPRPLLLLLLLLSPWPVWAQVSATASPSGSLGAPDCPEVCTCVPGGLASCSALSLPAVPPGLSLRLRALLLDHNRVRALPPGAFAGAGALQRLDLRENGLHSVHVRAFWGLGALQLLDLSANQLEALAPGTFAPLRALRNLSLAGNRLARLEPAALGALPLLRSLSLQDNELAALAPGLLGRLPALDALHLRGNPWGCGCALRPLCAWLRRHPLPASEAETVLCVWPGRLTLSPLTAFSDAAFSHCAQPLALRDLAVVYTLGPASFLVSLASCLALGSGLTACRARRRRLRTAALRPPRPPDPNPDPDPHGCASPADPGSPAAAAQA
Another assay deals with R275C. The conditions noted are these: U2OS BacMam BK variants, at 30 µM.
The test system of a further assay is R275C/beta1. The conditions noted are these: U2OS BacMam BK variants, at 30 µM.
In another assay the test system is R275C/beta2Delta. The conditions noted are these: U2OS BacMam BK variants, at 30 µM.
In a further assay the test system is R275C/beta4. The conditions noted are these: U2OS BacMam BK variants, at 30 µM.
The test system of another assay is R275C/Slo1WT/beta2. The conditions noted are these: U2OS BacMam BK variants, at 30 µM.

Unmarked numbers belong to inactive results. Calls of active or inactive are those of the source.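 Rule for the calls: active = thallium flux through the channel raised or lowered by more than 3 SD from vehicle-only wells, actives on both sides; inactive = the rest.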

As for `CC(c1ccccc1)n1c(SCc2cc(=O)oc3cc(O)ccc23)n[nH]c1=O` (stereo not given), the log fold change Tl+ flux with F380Y is -0.0609; in the assay on F380Y/beta1, 0.00559; in the assay with F380Y/beta2Delta, 0.0151; in the assay on F380Y/beta4 it was 0.0558; in assay [1] it was 0.0977; in the assay on R275C it was 0.0366. Besides, the log fold change Tl+ flux was 0.0338 in the assay with R275C/beta1, 0.123 (active) with R275C/beta2Delta, 0.102 (active) in the assay on R275C/beta4 and -0.0189 with R275C/Slo1WT/beta2.

In the case of `CCOC(=O)c1cc(NC(=O)CC(C)(C)CC(=O)O)ccc1N1CCCCC1`, the log fold change Tl+ flux was 0.0551 in the assay on F380Y; 0.0365 in the assay on F380Y/beta1; 0.0312 in the assay on F380Y/beta2Delta; 0.0131 in the assay with F380Y/beta4; -0.0575 in assay [1]; 0.0216 with R275C. Besides, the log fold change Tl+ flux was 0.0587 in the assay with R275C/beta1, 0.0261 with R275C/beta2Delta, 0.0168 in the assay on R275C/beta4 and 0.00209 in the assay on R275C/Slo1WT/beta2.

In the case of `CCCCCCCCCCCCSC(=S)NCC1CCCO1` (stereo not given), the log fold change Tl+ flux in the assay on F380Y is 0.0353; in the assay on F380Y/beta1 it was 0.0262; in the assay on F380Y/beta2Delta, 0.0128; in the assay with F380Y/beta4, 0.0306; in assay [1], 0.0128; in the assay with R275C it was -0.00711. Besides, the log fold change Tl+ flux in the assay on R275C/beta1 is -0.0124; in the assay with R275C/beta2Delta, 0.0322; in the assay with R275C/beta4, -0.00355; in the assay on R275C/Slo1WT/beta2, -0.00192.

On to `O=C(O)c1nnn(-c2ccccc2Oc2ccc(Cl)cc2Cl)c1-c1ccccc1`, for which the log fold change Tl+ flux in the assay with F380Y is 0.0736; in the assay on F380Y/beta1 it was 0.343 (active); in the assay with F380Y/beta2Delta, 0.17 (active); in the assay with F380Y/beta4 it was 0.243 (active); in assay [1], 0.127 (active); in the assay on R275C, -0.021. Besides, the log fold change Tl+ flux in the assay on R275C/beta1 is 0.297 (active); with R275C/beta2Delta it was 0.113 (active); with R275C/beta4, 0.287 (active); in the assay on R275C/Slo1WT/beta2 it was 0.0348.

For the compound `Cc1ccc(S(=O)(=O)NC(=O)Nc2nc(-c3ccc(C)c(Cl)c3)c(C)s2)cc1`, the log fold change Tl+ flux was 0.099 with F380Y; 0.176 (active) in the assay on F380Y/beta1; 0.0427 in the assay on F380Y/beta2Delta; 0.19 (active) with F380Y/beta4; 0.156 (active) in assay [1]; 0.265 (active) in the assay on R275C. The log fold change Tl+ flux is 0.24 (active) in the assay with R275C/beta1, 0.0622 in the assay with R275C/beta2Delta, 0.211 (active) with R275C/beta4 and 0.0547 in the assay with R275C/Slo1WT/beta2.

Consider `CCc1ccc(C(=O)Nc2cccc(S(N)(=O)=O)c2)cc1`, for which the log fold change Tl+ flux is -0.0133 with F380Y; -0.00607 in the assay with F380Y/beta1; -0.0279 in the assay on F380Y/beta2Delta; 0.0112 in the assay with F380Y/beta4; 0.028 in assay [1]; -0.00467 with R275C. Moreover, the log fold change Tl+ flux in the assay on R275C/beta1 was -0.00416; in the assay with R275C/beta2Delta, -0.0306; in the assay with R275C/beta4 it was 0.0218; in the assay on R275C/Slo1WT/beta2 it was 0.0201.

In the case of `Cc1cccc(N=Cc2cc(Cl)cc(Cl)c2O)c1C`, the log fold change Tl+ flux in the assay on F380Y is 0.049; in the assay on F380Y/beta1, 0.0694; with F380Y/beta2Delta, 0.0737; with F380Y/beta4, 0.0885; in assay [1], 0.078; in the assay with R275C it was 0.0221. Also, the log fold change Tl+ flux in the assay on R275C/beta1 is 0.0155; in the assay with R275C/beta2Delta it was 0.0671; in the assay on R275C/beta4, 0.00158; in the assay on R275C/Slo1WT/beta2, -0.00626.

With `Cc1nc(-c2ccccc2)sc1C(=O)NC(=O)c1ccccc1O`, the log fold change Tl+ flux with F380Y is 0.0264; in the assay with F380Y/beta1, 0.0766; in the assay on F380Y/beta2Delta, 0.0338; in the assay on F380Y/beta4, 0.00645; in [1], 0.146 (active); in the assay on R275C, 0.0501. Moreover, the log fold change Tl+ flux was 0.0519 in the assay on R275C/beta1, 0.07 in the assay on R275C/beta2Delta, 0.078 in the assay with R275C/beta4 and 0.011 with R275C/Slo1WT/beta2.

Consider `Cc1nc(C)c(C(=O)O)c(-c2ccsc2)c1C(=O)O`, for which the log fold change Tl+ flux was 0.00149 in the assay with F380Y; 0.0257 in the assay on F380Y/beta1; -0.0103 in the assay on F380Y/beta2Delta; 0.0238 in the assay with F380Y/beta4; 0.0233 in assay [1]; 0.0307 with R275C. Moreover, the log fold change Tl+ flux with R275C/beta1 is 0.0388; in the assay on R275C/beta2Delta, -0.00263; in the assay on R275C/beta4 it was 0.00868; in the assay with R275C/Slo1WT/beta2, 0.0152.

On to `CCCOc1ccccc1C=NNC(=S)Nc1ccc(C)c(C)c1`, for which the log fold change Tl+ flux was 0.0357 in the assay with F380Y; 0.0157 in the assay on F380Y/beta1; 0.00918 with F380Y/beta2Delta; 0.0274 in the assay on F380Y/beta4; -0.0242 in assay [1]; -0.0214 in the assay on R275C. Also, the log fold change Tl+ flux in the assay on R275C/beta1 was 0.0271; with R275C/beta2Delta it was -0.0014; in the assay with R275C/beta4 it was 0.00171; with R275C/Slo1WT/beta2, 0.0415.

For `O=C(Nc1ccc(Cl)cc1)c1cnccc1C(F)(F)F`, the log fold change Tl+ flux is 0.0622 with F380Y; 0.0187 with F380Y/beta1; 0.066 in the assay with F380Y/beta2Delta; 0.0347 in the assay with F380Y/beta4; -0.0423 in assay [1]; 0.0193 with R275C. The log fold change Tl+ flux was 0.0288 in the assay with R275C/beta1, -0.00135 with R275C/beta2Delta, 0.0311 in the assay on R275C/beta4 and -0.0457 in the assay on R275C/Slo1WT/beta2.

Consider `Cn1c(Sc2cnc(=S)[nH]c2-c2ccc(Cl)cc2)nnc1C(F)(F)F`, for which the log fold change Tl+ flux in the assay on F380Y was 0.000803; in the assay with F380Y/beta1, 0.0224; with F380Y/beta2Delta, 0.000625; in the assay with F380Y/beta4 it was -0.0336; in [1] it was 0.0434; with R275C, -0.0138. In addition, the log fold change Tl+ flux in the assay with R275C/beta1 is -0.00364; in the assay on R275C/beta2Delta, -0.0183; in the assay on R275C/beta4, 0.0272; in the assay with R275C/Slo1WT/beta2, 0.0806.

On to `CCSc1n[nH]c(=S)s1`, for which the log fold change Tl+ flux is -0.0724 in the assay with F380Y; 0.0129 in the assay on F380Y/beta1; 0.00494 in the assay on F380Y/beta2Delta; 0.00824 in the assay with F380Y/beta4; -0.0169 in assay [1]; 0.0305 in the assay on R275C. For the same compound, the log fold change Tl+ flux in the assay with R275C/beta1 was -0.0034; with R275C/beta2Delta, 0.0134; in the assay on R275C/beta4, 0.0178; in the assay with R275C/Slo1WT/beta2 it was 0.00702.

The values above are taken from PubChem BioAssay.
